The values below come from the supplement of paper PMC6288085.

Each structure is given as a SMILES string. Counter-ions that a name gives are not always drawn. ± gives the uncertainty stated by the source.

This assay has as its system Caenorhabditis elegans N2. The assay can be described thus: food intake (mean delta OD600 / animal over 72 h) with 50 uM loxapine co-treatment (OD600 units per animal); higher = more food eaten (less suppression of loxapine-induced hyperphagia). Conditions: first compound 33 µM, loxapine concentration 50 µM. The procedure:
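C. elegans N2 adults (FUDR-sterilised, day 1) in 96-well plates fed gamma-irradiated bacteria. Each library drug (MedChemExpress FDA-approved library) at 33 uM was combined with loxapine at 50 uM. Food intake was measured as bacterial clearance: the change in OD600 from day 1 to 72 h, normalised per animal (mean over 14-21 wells of about 10-12 worms). Drugs flagged for bacterial lysis or sickness were excluded by the authors.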
For `O=C(N/N=C/c1ccc([N+](=O)[O-])o1)c1cc([N+](=O)[O-])cc([N+](=O)[O-])c1O` [nifursol] + CN1CCN(C2=Nc3ccccc3Oc3ccc(Cl)cc32)CC1 [loxapine], the food intake is 0.0249 ± 0.0032.

Regarding `C=CCN1CC[C@]23c4c5ccc(O)c4O[C@H]2C(=O)CC[C@@]3(O)[C@H]1C5` [naloxone (hydrochloride)] + CN1CCN(C2=Nc3ccccc3Oc3ccc(Cl)cc32)CC1 [loxapine], the food intake came out at 0.0254 ± 0.0053.

Take `COc1cc2c(cc1OC)C1CC(=O)C(CC(C)C)CN1CC2` (configuration not stated) [tetrabenazine] + CN1CCN(C2=Nc3ccccc3Oc3ccc(Cl)cc32)CC1 [loxapine]: the food intake turned out to be 0.0274 ± 0.017.

Turning to `CCCCCCCCCCC(=O)O[C@H]1CC[C@H]2[C@@H]3CCC4=CC(=O)CC[C@]4(C)[C@H]3CC[C@]12C` [testosterone (undecanoate)] + CN1CCN(C2=Nc3ccccc3Oc3ccc(Cl)cc32)CC1 [loxapine], the food intake is 0.0238 ± 0.0023.

With `CCC1(c2cccc(O)c2)CCCCN(C)C1` (configuration not stated) [meptazinol (hydrochloride)] + CN1CCN(C2=Nc3ccccc3Oc3ccc(Cl)cc32)CC1 [loxapine], the food intake turned out to be 0.0231 ± 0.0039.

Regarding `C[N+](C)(C)CCCCCCCCCC[N+](C)(C)C` [decamethonium (bromide)] + CN1CCN(C2=Nc3ccccc3Oc3ccc(Cl)cc32)CC1 [loxapine], the food intake worked out at 0.0222 ± 0.0054.

Take `COc1ccc(CN2CCNCC2)c(OC)c1OC` [trimetazidine (dihydrochloride)] + CN1CCN(C2=Nc3ccccc3Oc3ccc(Cl)cc32)CC1 [loxapine]: the food intake stood at 0.0224 ± 0.003.

With `CN1[C@@H]2CC(O)C[C@H]1[C@@H]1O[C@@H]12` (some centres not stated) [scopine (hydrochloride)] + CN1CCN(C2=Nc3ccccc3Oc3ccc(Cl)cc32)CC1 [loxapine], the food intake amounted to 0.00616 ± 0.012.

Take `Cc1ccc(O)cc1.Cc1cccc(O)c1.Cc1ccccc1O` [cresol] + CN1CCN(C2=Nc3ccccc3Oc3ccc(Cl)cc32)CC1 [loxapine]: the food intake came to 0.0212 ± 0.0037.

As to `Oc1cccc2cccnc12` [8-hydroxyquinoline] + CN1CCN(C2=Nc3ccccc3Oc3ccc(Cl)cc32)CC1 [loxapine], the food intake was 0.0224 ± 0.0032.

Turning to `C[C@]12CCC(=O)C(O)=C1CC[C@@H]1[C@@H]2CC[C@]2(C)C(=O)CC[C@@H]12` [formestane] + CN1CCN(C2=Nc3ccccc3Oc3ccc(Cl)cc32)CC1 [loxapine], the food intake turned out to be 0.0217 ± 0.0021.

`O=[N+]([O-])C(Br)(CO)CO` [bronopol] + CN1CCN(C2=Nc3ccccc3Oc3ccc(Cl)cc32)CC1 [loxapine]: the food intake turned out to be 0.0259 ± 0.0077.
